# Measurements taken from PubChem BioAssay.
# Calls of active or inactive are those of the source.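 The calls were made as follows, unless noted: active = inhibition at or above 50% relative to wild type and mutant plate controls; inactive = inhibition below 50%.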
# Legend:
# [1] = inhibitors of TNFa-induced NFkB p65 translocation, primary screen, imaging, HUVEC, MLSMR starter and 10KST1 sets (AID 438;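 active = inhibition above 20% together with a positive visual image hit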;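 also: compound added about 3h40 before a 20 min TNFalpha stimulation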;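 as to inhibition: signal is the nuclear over cytoplasmic p65 intensity ratio per well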); details: HUVEC TNFa-induced p65 nuclear translocation; cell count: measured here: nuclei count (cytotoxicity indicator), at 2.08 µM; inhibition: at 2 µM, stronger effect = higher value, 0% TNFa-plus-vehicle, 100% no-TNFa wells
# [2] = reduction of polyQ htt aggregates in cells – imaging, exon1htt(103Q)mCFP cells, high-content imaging, primary screen (AID 483;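 active = visual image review flags a hit and inhibition of aggregation exceeds 20%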;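 also: compound exposure lasted 3 days before fixation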;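 as to nuclei count: percent of the per-plate median nuclei count of sample wells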); details: exon1htt(103Q)mCFP cell line, aggregate imaging, at 2 µM; inhibition of aggregation: stronger effect = higher value; nuclei count: measured here: cell count, toxicity
# [3] = endothelial E-selectin expression blockers – imaging, HUVEC, immunofluorescence, MLSMR starter and 10KST1 sets, primary screen (AID 487;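 active = visually confirmed hit in the image check and inhibition above 20%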;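 as to inhibition: signal is fraction of cell area covered by stained E-selectin grains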;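 as to nuclei count: 100% = median nuclei count of all wells on the same plate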); details: HUVEC TNFalpha-induced E-selectin immunofluorescence imaging, at 2 µM; inhibition: stronger effect = higher value; nuclei count: measured here: cell number, toxicity
# [4] = target: Voltage-gated potassium channel subunit beta-2 (Rattus norvegicus) (UniProt P62483); test: inhibitors of rat Kvbeta2 reductase activity – biochemical, NADPH fluorescence, primary screen (AID 622;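 active = fluorescence slope higher than the sample average by over 3 SD, cut at about -0.22 in these data, passing the limit was not always enough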;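 also: slope of raw intensity against log time taken from 70 to 1610 s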); details: recombinant KvBeta, 4-cyanobenzaldehyde reduction, at 10 µM, stronger effect = higher value
# [5] = target: Voltage-gated potassium channel subunit beta-2 (Rattus norvegicus) (UniProt P62483); test: enhancers of rat Kvbeta2 NADPH turnover – biochemical, NADPH fluorescence, primary screen (AID 623;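 active = NADPH fluorescence slope more negative than the mean of all samples by about 3 SD, 99.7% confidence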;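 also: fluorescence intensity change per second fitted from 20 to 320 s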); details: Recombinant KvBeta, NADPH fluorescence decrease slope, 10 min; at 10 µM; stronger effect = lower value
# [6] = target: Muscarinic acetylcholine receptor M4 (Homo sapiens) (UniProt P08173); test: M4-linked GIRK flux change, two-sided – cell-based, HEK293 M4/GIRK, thallium flux, BTC-AM, M4 allosteric agonist project, primary screen (AID 625;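 active = fluorescence slope after compound addition differing from the mean of all tested samples at 99.7% confidence, mostly higher but some lower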;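 also: thallium influx through GIRK channels coupled to M4 in HEK293 cells with BTC-AM dye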); details: at 10 µM, actives lie on both sides
# [7] = blockers of RIG-like receptor reporter activation – cell-based, Sendai virus stimulus, luciferase, 10K MLSCN set, TLR/RLR signaling modifier project, primary screen (AID 602276;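 active = inhibition at or above 50% at 10 µM; inactive = inhibition below 50%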;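 also: firefly luciferase from ISG56 promoter only with Renilla not read in this screen; 0% = Sendai virus plus DMSO and 100% = medium plus DMSO without virus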); details: HEK293 RL24 IRF3 luciferase reporter, at 10 µM, stronger effect = higher value
# [8] = TLR3 IRF3 reporter activation blockers – cell-based, poly I:C stimulus, luciferase, 10K MLSCN set, primary screen (AID 602277;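 active = inhibition of the reporter signal at or above 50%; inactive = inhibition below 50%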); details: HEK293-TLR3 RL24 IRF3 luciferase reporter, at 10 µM, stronger effect = higher value
# [9] = Primary imaging screen for DUSP6 inhibitors that restore phospho-Erk in transfected HeLa cells, chemical complementation (AID 609;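 active = compounds giving at least 50% inhibition in the cell-based MKP-3 phosphatase rescue imaging test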;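 as to inhibition: phospho-Erk level distribution per well compared with pooled transfected vehicle control wells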); details: HeLa MKP-3 transfected, phospho-Erk imaging KS statistic, at 10 µM, cells stimulated with TPA for 15 min
# [10] = target: Dual specificity protein phosphatase 6 (Homo sapiens) (UniProt Q16828); test: as above; details: HeLa MKP-3 transfected, phospho-Erk imaging KS statistic; at 10 µM; stronger effect = higher value; cells stimulated with TPA for 15 min
# [11] = target: Alpha-2C adrenergic receptor (Homo sapiens) (UniProt P18825); test: compounds altering alpha2C-coupled GIRK flux – cell-based, HEK293 alpha2C/GIRK1/2, thallium flux, primary screen (AID 624;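 active = fluorescence slope after compound addition differing from the mean of all screened samples at 99.7% confidence, in either direction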;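 also: slope of fluorescence ratio to pre-addition baseline per second over 15 to 24 s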); details: thallium flux BTC fluorescence, at 10 µM, actives lie on both sides
# [12] = inhibitors of larval lipid processing in zebrafish, primary screen, whole organism, PED6 fluorescence, gall bladder and intestine (AID 686;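 active = a full or partial loss of lipid-probe fluorescence in the fish gall bladder, intestine or both, judged by eye; inactive = no fluorescence loss, or compound toxic to the fish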;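 also: larvae 5 to 7 days old with five fish per well; signal comes from phospholipase A2 cleavage of quenched PED6 carried via bile; overnight exposure to compound and PED6 before scoring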); details: Zebrafish larvae PED6 lipid processing, fluorescence scoring; screened at 20 µM (by protocol)
# [13] = loss of swimming-algae plug formation – whole organism, Chlamydomonas reinhardtii, WT vs cilia-less mutant, absorbance, 96-well, primary screen (AID 463189); details: Chlamydomonas reinhardtii gravitaxis, OD600 absorbance, 2 days; at 10 µM; stronger effect = higher value;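 also: 0% = wild type cc124 cells in DMSO and 100% = ciliumless bld1 mutant cells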
# [14] = measured here: cell density z-score
# [15] = measured here: nuclear c-Myc green intensity z-score
# [16] = measured here: nuclear pErk red intensity z-score, stronger effect = higher value
# Chain of Voltage-gated potassium channel subunit beta-2 (Rattus norvegicus) (P62483 whole entry, looked up): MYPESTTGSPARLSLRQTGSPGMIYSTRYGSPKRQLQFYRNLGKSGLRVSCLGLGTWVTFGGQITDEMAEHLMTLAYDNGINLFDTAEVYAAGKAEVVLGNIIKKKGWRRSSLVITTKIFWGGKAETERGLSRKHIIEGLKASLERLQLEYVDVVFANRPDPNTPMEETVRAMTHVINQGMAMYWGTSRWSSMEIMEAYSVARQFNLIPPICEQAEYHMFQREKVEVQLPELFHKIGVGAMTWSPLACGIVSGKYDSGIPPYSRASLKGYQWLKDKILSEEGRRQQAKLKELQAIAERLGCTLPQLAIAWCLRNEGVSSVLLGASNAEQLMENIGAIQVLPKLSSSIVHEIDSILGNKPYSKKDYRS
# Chain of Muscarinic acetylcholine receptor M4 (Homo sapiens) (P08173 whole entry, looked up): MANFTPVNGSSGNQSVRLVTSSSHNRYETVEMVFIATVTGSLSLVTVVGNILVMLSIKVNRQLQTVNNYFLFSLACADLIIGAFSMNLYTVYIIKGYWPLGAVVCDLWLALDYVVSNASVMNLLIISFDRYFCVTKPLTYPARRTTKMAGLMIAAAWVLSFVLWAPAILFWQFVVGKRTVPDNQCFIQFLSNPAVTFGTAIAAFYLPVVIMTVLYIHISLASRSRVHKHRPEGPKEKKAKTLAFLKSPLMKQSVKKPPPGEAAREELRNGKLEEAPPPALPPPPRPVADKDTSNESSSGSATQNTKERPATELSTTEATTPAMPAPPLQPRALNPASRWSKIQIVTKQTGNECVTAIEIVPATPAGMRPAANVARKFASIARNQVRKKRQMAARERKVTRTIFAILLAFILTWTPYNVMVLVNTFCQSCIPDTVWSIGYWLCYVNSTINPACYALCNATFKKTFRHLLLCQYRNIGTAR
# Chain of Dual specificity protein phosphatase 6 (Homo sapiens) (Q16828 whole entry, looked up): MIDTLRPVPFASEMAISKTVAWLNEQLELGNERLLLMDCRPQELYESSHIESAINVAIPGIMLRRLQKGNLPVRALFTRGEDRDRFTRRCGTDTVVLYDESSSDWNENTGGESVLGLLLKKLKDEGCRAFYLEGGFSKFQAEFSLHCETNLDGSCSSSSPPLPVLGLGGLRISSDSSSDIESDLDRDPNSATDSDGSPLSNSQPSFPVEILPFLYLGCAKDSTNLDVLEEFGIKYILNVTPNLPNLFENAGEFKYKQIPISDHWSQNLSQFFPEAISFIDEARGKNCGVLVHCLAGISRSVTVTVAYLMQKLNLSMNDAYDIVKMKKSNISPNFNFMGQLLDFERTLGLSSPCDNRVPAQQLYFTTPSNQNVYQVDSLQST
# Chain of Alpha-2C adrenergic receptor (Homo sapiens) (P18825 whole entry, looked up): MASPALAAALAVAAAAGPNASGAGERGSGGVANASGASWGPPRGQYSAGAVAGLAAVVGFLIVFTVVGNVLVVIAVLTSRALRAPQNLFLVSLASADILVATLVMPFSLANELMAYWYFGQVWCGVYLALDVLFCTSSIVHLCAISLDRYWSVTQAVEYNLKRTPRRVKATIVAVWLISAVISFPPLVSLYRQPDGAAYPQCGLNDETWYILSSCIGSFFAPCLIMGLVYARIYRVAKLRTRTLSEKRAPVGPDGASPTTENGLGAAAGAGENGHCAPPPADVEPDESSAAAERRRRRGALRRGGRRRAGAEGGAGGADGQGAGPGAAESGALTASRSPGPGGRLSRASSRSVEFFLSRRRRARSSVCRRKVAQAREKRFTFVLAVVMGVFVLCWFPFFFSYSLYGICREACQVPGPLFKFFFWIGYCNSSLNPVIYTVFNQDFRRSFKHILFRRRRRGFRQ
smiles,measurement,setting,value
O=C(O)C1CC(=O)N(c2ccc(Br)cc2)C1 (stereo unspecified),cell count,[1],375
same,inhibition,[1],0.4% (inactive)
same,inhibition of aggregation,[2],-10.6% (inactive)
same,nuclei count,[2],107%
same,inhibition,[3],-49.6% (inactive)
same,nuclei count,[3],117%
same,fluorescence slope,[4],-0.506 (inactive)
same,NADPH fluorescence slope,[5],-0.000215 (inactive)
same,fluorescence slope,[6],0.00384 (inactive)
same,inhibition,[7],2.88% (inactive)
same,inhibition,[8],10% (inactive)
N#CC1=C(N)Oc2n[nH]c(-c3ccncc3)c2C1c1ccsc1 (stereo unspecified),cell count,[1],387
same,inhibition,[1],-1.5% (inactive)
same,inhibition of aggregation,[2],-10.3% (inactive)
same,nuclei count,[2],109%
same,inhibition,[3],35.9% (inactive)
same,nuclei count,[3],98.6%
same,fluorescence slope,[4],-0.546 (inactive)
same,NADPH fluorescence slope,[5],1.9e-05 (inactive)
same,fluorescence slope,[6],0.00579 (inactive)
same,inhibition,[7],-2.51% (inactive)
same,inhibition,[8],-6.52% (inactive)
O=C1NC(c2ccccc2)(C(F)(F)F)SC2=NCCCN12 (stereo unspecified),cell count,[1],429
same,inhibition,[1],4.8% (inactive)
same,inhibition of aggregation,[2],12.3% (inactive)
same,nuclei count,[2],106%
same,nuclei count,[3],154%
same,fluorescence slope,[4],-0.482 (inactive)
same,NADPH fluorescence slope,[5],4.2e-05 (inactive)
same,fluorescence slope,[6],0.00455 (inactive)
same,inhibition,[7],-6.22% (inactive)
same,inhibition,[8],-13.6% (inactive)
CN(C)S(=O)(=O)c1ccc(C(=O)N2CCC(c3nc4ccccc4o3)CC2)cc1,cell count,[1],468
same,inhibition,[1],8.2% (inactive)
same,inhibition of aggregation,[2],-9.7% (inactive)
same,nuclei count,[2],103%
same,inhibition,[3],40.1% (inactive)
same,nuclei count,[3],95%
same,fluorescence slope,[4],-0.427 (inactive)
same,NADPH fluorescence slope,[5],-9.6e-05 (inactive)
same,fluorescence slope,[6],0.00556 (inactive)
same,inhibition,[7],10.5% (inactive)
same,inhibition,[8],12.2% (inactive)
COc1ccc2cc([C@H](C)C(=O)O)ccc2c1,cell count,[1],649
same,inhibition,[1],-0.4% (inactive)
same,inhibition,[3],-51.6% (inactive)
same,nuclei count,[3],120%
same,z-score,[9]; [14],-0.246
same,z-score,[9]; [15],0.258
same,z-score,[9]; [16],0.308
same,inhibition,[10],5.42% (inactive)
same,fluorescence slope,[4],-0.491 (inactive)
same,NADPH fluorescence slope,[5],-6.7e-05 (inactive)
same,slope,[11],0.00486 (inactive)
same,inhibition,[7],13.2% (inactive)
same,inhibition,[8],30.5% (inactive)
CCn1cc(C(=O)O)c(=O)c2ccc(C)nc21,cell count,[1],578
same,inhibition,[1],-2.8% (inactive)
same,inhibition,[3],-83.2% (inactive)
same,nuclei count,[3],111%
same,z-score,[9]; [14],2.22
same,z-score,[9]; [15],-0.0952
same,z-score,[9]; [16],0.302
same,inhibition,[10],5.42% (inactive)
same,fluorescence slope,[4],-0.455 (inactive)
same,NADPH fluorescence slope,[5],-3.9e-05 (inactive)
same,slope,[11],0.00465 (inactive)
same,outcome,[12],inactive
same,inhibition,[7],15.8% (inactive)
same,inhibition,[8],40.1% (inactive)
CC(=O)N[C@@H](Cc1c[nH]c2ccccc12)C(=O)OCc1cc(C(F)(F)F)cc(C(F)(F)F)c1,inhibition,[13],-0.535% (inactive)
Oc1ccccc1O,inhibition,[13],-5% (inactive)
FC(F)(F)c1cc(CO[C@H]2CCCN[C@H]2c2ccccc2)cc(C(F)(F)F)c1,inhibition,[13],14.5% (inactive)
c1ccc([C@H]2CN3CCSC3=N2)cc1,inhibition,[13],-1.39% (inactive)
COc1cc2c(cc1C(F)(F)F)N(C(=O)Nc1cc(F)cc(-c3cccnc3)c1)CC2,inhibition,[13],0.852% (inactive)
COc1cc(C(=O)OCCCN2CCCN(CCCOC(=O)c3cc(OC)c(OC)c(OC)c3)CC2)cc(OC)c1OC,inhibition,[13],9.83% (inactive)
CNC[C@H](O)c1ccc(O)c(O)c1,inhibition,[13],1.9% (inactive)
CCCC(C(=O)OCCN(CC)CC)(c1ccccc1)c1ccccc1,inhibition,[13],4.83% (inactive)
COc1cc(C(O)CO)ccc1O (stereo unspecified),inhibition,[13],1.74% (inactive)
Cn1c(=O)c2[nH]c(-c3ccccc3)nc2n(C)c1=O,inhibition,[13],-0.378% (inactive)
CCCC(=O)NCCc1c2n(c3ccc(OC)cc13)Cc1ccccc1-2,inhibition,[13],-1.81% (inactive)
CCN(CC)CCOCCOC(=O)C1(c2ccccc2)CCCC1,inhibition,[13],5.28% (inactive)
COC(=O)c1c(-c2cc(OC)c(OC)c(OC)c2)c2ccnc(OCc3ncccn3)c2c(=O)n1Cc1ccnc(C)c1,inhibition,[13],-6.21% (inactive)
Oc1ccc(C2CNCCc3c2cc(O)c(O)c3Cl)cc1 (stereo unspecified),inhibition,[13],-6.72% (inactive)
CCNC(=O)N1CCN(CCCC(c2ccc(F)cc2)c2ccc(F)cc2)CC1,inhibition,[13],133% (active)
CCCCCCCCCCCCCCCCCCOC[C@H](COP(=O)([O-])OCC[N+](C)(C)C)OC,inhibition,[13],-2.43% (inactive)
NC(=O)c1ncn([C@@H]2O[C@H](CO)[C@@H](O)[C@H]2O)n1,inhibition,[13],8.25% (inactive)
O=C(O)C1=CC(=C(c2ccc(O)c(C(=O)O)c2)c2ccc(O)c(C(=O)O)c2)C=CC1=O,inhibition,[13],0.098% (inactive)
Oc1ccc(O)cc1,inhibition,[13],0.661% (inactive)
CCN1CCC[C@H]1CNC(=O)c1c(OC)ccc(I)c1O,inhibition,[13],9.9% (inactive)
CC(=O)O[C@H]1CC2(C)[C@@H](C[C@@H](O)[C@H]3[C@@]4(C)CC[C@@H](O)[C@@H](C)[C@@H]4CC[C@@]32C)C1=C(CCC=C(C)C)C(=O)O (stereo partly specified),inhibition,[13],1.57% (inactive)
CCCCCCCCCCCCCCCC(=O)NCC(COP(=O)([O-])OCC[N+](C)(C)C)OCC (stereo unspecified),inhibition,[13],-1.73% (inactive)
CCOC(=O)C12CC1/C(=N/O)c1ccccc1O2 (stereo unspecified),inhibition,[13],6.31% (inactive)
O=C(O)/C=C/C(O)c1ccc(Cl)cc1 (stereo unspecified),inhibition,[13],-3.97% (inactive)
NCCC(=O)NCCc1cnc[nH]1,inhibition,[13],3.88% (inactive)
CC[C@@H](C)[C@H]1O[C@]2(CC[C@@H]1C)C[C@@H]1C[C@@H](C/C=C(\C)[C@@H](O[C@H]3C[C@H](OC)[C@@H](O[C@H]4C[C@H](OC)[C@@H](O)[C@H](C)O4)[C@H](C)O3)[C@@H](C)/C=C/C=C3\CO[C@@H]4[C@H](O)C(C)=C[C@@H](C(=O)O1)[C@]34O)O2,inhibition,[13],22.3% (inactive)
N=C(N)SCCc1cccc(CCSC(=N)N)c1,inhibition,[13],2.04% (inactive)
O=C(O)Cc1c[nH]c2ccc(O)cc12,inhibition,[13],-4.32% (inactive)
O=C(Cc1ccc(Cl)c(Cl)c1)OCCN1CCCC1,inhibition,[13],-10.1% (inactive)
Cc1c(C)c2c(c(C)c1O)CCC(C)(CN1CCN(c3cc(N4CCCC4)nc(N4CCCC4)n3)CC1)O2 (stereo unspecified),inhibition,[13],6.96% (inactive)
Nc1ccc2c3c(cccc13)C(=O)NC2=O,inhibition,[13],32.5% (inactive)
c1cc(CN2CCCCC2)cc(OCCCNc2nc3ccccc3s2)c1,inhibition,[13],26.8% (inactive)
NCCCS(=O)(=O)O,inhibition,[13],-4.87% (inactive)
C[C@@H](Oc1ccc(Oc2cnc3ccc(Cl)cc3n2)cc1)C(=O)O,inhibition,[13],9.86% (inactive)
CCCCNc1c(C(=O)OCC)c(C)nc2c1cnn2CC,inhibition,[13],8.88% (inactive)
NC12CC3CC(CC(C3)C1)C2,inhibition,[13],-2.58% (inactive)
NCCCNCCSP(=O)(O)O,inhibition,[13],1.58% (inactive)
CC1(C)CCC=[N+]1[O-],inhibition,[13],0.394% (inactive)
S=C(Nc1ccccc1)Nc1nccs1,inhibition,[13],7.29% (inactive)
CCCCCC(O)c1cccc(OCc2ccc3ccccc3n2)c1 (stereo unspecified),inhibition,[13],3.99% (inactive)
CC(C)(C)c1cc(/C=C(\C#N)C(N)=S)cc(C(C)(C)C)c1O,inhibition,[13],35.4% (inactive)
O=C(O)c1cc(=O)c2c(Cl)cc(Cl)cc2[nH]1,inhibition,[13],2.38% (inactive)
C[N+](C)(C)CCC(=O)c1cccc2ccccc12,inhibition,[13],7.13% (inactive)
OC[C@H]1NC[C@@H](O)[C@@H]1O,inhibition,[13],-9.59% (inactive)
Nc1ccn([C@@H]2O[C@H](CO)[C@@H](O)[C@@H]2O)c(=O)n1,inhibition,[13],0.194% (inactive)
Oc1ccc(Cn2cc[nH]c2=S)cc1,inhibition,[13],7.18% (inactive)
